Where “and” joins values, the source holds several entries; their conditions need not be identical. Equal values may be shown once. Calls of active or inactive are those of the source. The calls were made as follows: active = hit-call score of the fitted dose curve at least 0.9, where 1 is the maximum; inactive = score below 0.9.

The nature of assay [1]: ATG_GRE_CIS: Attagene CIS-FACTORIAL HepG2 Assay for human Glucocorticoid Response Elements (GRE) (AID 2282947). To be noted: HepG2 GRE cis-reporter, Attagene multiplex mRNA; actives raise or lower the signal. The procedure, abridged:
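Assay uses human hepatoma HepG2 cells transfected with cis-promoter reporter units, exposed 24 h. mRNA from reporters detected by RT-PCR plus capillary electrophoresis; DMSO serves as negative control and baseline.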

The nature of assay [2]: ATG_ISRE_CIS: Attagene CIS-FACTORIAL HepG2 Assay for human Interferon Regulatory Factor 1 (IRF1) binding to an Interferon-Stimulated Response Element (ISRE) (AID 2282948). The settings on record: HepG2 ISRE cis-reporter (Attagene), mRNA transcription readout; actives raise or lower the signal. The procedure, abridged:
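Quantitation relies on labelled RT-PCR fragments separated by capillary electrophoresis. Human HepG2 cells bearing cis-promoter reporter constructs were treated 24 h; DMSO served as baseline for bidirectional fitting.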

The nature of assay [3]: ATG_M_32_CIS: Attagene CIS-FACTORIAL HepG2 Assay for M32 Transcription Factor (Internal Marker) (AID 2282949).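 Also: background control marker of the multiplexed CIS panel rather than a real target.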 To be noted: HepG2 Attagene cis-factorial M32 reporter, mRNA; actives raise or lower the signal. The procedure, abridged: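 Following 24 h chemical exposure of HepG2 cells transiently expressing cis-promoter reporter constructs, reporter transcript levels were determined by RT-PCR with fluorescent labelling and capillary electrophoresis, then fitted bidirectionally against DMSO.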

The nature of assay [4]: ATG_M_06_CIS: Attagene CIS-FACTORIAL HepG2 Assay for M06 Transcription Factor (Internal Marker) (AID 2282950). To be noted: HepG2 Attagene CIS-FACTORIAL M06 internal marker reporter; actives raise or lower the signal. The method in brief:
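Read-out is fluorescence of labelled reporter cDNA fragments resolved by capillary electrophoresis after RT-PCR. Cells: HepG2 carrying transfected cis-promoter reporter units, treated 24 h. Gain or loss of signal fitted relative to DMSO.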

The target in assay [5] is Hypoxia-inducible factor 1-alpha (Homo sapiens) (UniProt Q16665). The experiment in a line: ATG_HIF1a_CIS: Attagene CIS-FACTORIAL HepG2 Assay for human Hypoxia Inducible Factor 1 (HIF1A) (AID 2282951). The settings on record: HepG2 Attagene cis-factorial HIF1a reporter transcription; actives raise or lower the signal. The procedure, abridged:
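HepG2, transient cis-reporter library, 24 h dosing. RNA → RT (oligo dT) → PCR → 6-FAM primer extension → HpaI → CE. Bidirectional curve fit vs DMSO.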

For assay [6], the target named is Hepatocyte nuclear factor 6 (Homo sapiens) (UniProt Q9UBC0). The experiment in a line: ATG_HNF6_CIS: Attagene CIS-FACTORIAL HepG2 Assay for human Hepatocyte Nuclear Factor 6 (HNF6) (AID 2282952). The settings on record: HepG2 Attagene cis-factorial HNF6 reporter transcription; actives raise or lower the signal. The method in brief: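 Reporter mRNA induction or loss in HepG2 after 24 h exposure; transient cis-MRTU transfection; fragments quantified by capillary electrophoresis; bidirectional analysis, DMSO as negative control.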
Sequence of Hepatocyte nuclear factor 6 (Homo sapiens) (Q9UBC0 whole entry, looked up, the tested form may be a part): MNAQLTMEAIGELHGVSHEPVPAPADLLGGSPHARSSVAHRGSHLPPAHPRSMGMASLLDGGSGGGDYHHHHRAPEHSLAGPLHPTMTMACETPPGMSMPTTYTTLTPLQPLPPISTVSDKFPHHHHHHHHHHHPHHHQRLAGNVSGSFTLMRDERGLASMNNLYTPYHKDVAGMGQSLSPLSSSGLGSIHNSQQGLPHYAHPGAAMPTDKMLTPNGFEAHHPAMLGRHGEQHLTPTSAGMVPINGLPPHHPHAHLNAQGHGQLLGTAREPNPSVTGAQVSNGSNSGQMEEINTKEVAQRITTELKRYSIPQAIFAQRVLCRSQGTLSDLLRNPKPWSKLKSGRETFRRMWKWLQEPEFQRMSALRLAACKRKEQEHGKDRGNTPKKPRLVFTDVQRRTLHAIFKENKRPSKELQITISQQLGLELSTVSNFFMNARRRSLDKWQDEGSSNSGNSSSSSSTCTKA

For assay [7], the target named is Heat shock factor protein 1 (Homo sapiens) (UniProt Q00613). The assay is described as follows: ATG_HSE_CIS: Attagene CIS-FACTORIAL HepG2 Assay for human Heat Shock Transcription Factor 1 (HSE) (AID 2282953). The settings on record: HepG2 HSE cis-reporter, Attagene RNA transcription; actives raise or lower the signal. The procedure, abridged: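 HepG2, transient MRTU transfection, cis-promoter reporters (endogenous TF activity). 24 h compound. RNA → oligo(dT) RT → PCR → 6-FAM primer extension → HpaI cut → CE. Bidirectional fit vs DMSO.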
Sequence of Heat shock factor protein 1 (Homo sapiens) (Q00613 whole entry, looked up): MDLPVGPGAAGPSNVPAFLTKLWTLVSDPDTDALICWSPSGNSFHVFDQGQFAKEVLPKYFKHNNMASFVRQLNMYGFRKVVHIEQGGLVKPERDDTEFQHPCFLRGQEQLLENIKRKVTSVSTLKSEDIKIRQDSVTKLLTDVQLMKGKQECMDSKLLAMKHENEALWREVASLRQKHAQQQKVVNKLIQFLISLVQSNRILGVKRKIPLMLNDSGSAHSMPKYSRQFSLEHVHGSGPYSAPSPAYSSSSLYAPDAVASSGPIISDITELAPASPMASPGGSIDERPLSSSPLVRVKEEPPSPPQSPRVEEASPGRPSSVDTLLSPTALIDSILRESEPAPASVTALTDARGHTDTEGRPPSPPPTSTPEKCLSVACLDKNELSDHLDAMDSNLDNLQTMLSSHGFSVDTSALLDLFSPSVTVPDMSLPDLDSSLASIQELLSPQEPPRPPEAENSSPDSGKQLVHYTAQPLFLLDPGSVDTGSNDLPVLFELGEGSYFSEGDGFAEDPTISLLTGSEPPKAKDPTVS

Assay [8] is described as follows: ATG_MRE_CIS: Attagene CIS-FACTORIAL HepG2 Assay for human Metal Responsive Element (MRE) (AID 2282954). To be noted: HepG2 MRE cis-reporter transcription, Attagene multiplex; actives raise or lower the signal. The method in brief:
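After a 24 h chemical exposure, transiently transfected HepG2 cells yield RNA whose reporter sequences are amplified, FAM-labelled and sized by capillary electrophoresis. Curves are fitted bidirectionally relative to DMSO.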

A short description of assay [9]: ATG_PBREM_CIS: Attagene CIS-FACTORIAL HepG2 Assay for human Phenobarbital-responsive Enhancer Module (PBREM) (AID 2282955). The settings on record: HepG2 PBREM cis-reporter, Attagene multiplexed transcription; actives raise or lower the signal. The procedure, abridged: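 HepG2, transient MRTU transfection, 24 h dosing; RNA → oligo(dT) RT → PCR → 6-FAM extension → HpaI → CE. Bidirectional fit vs DMSO.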

Assay [10] concerns the target Paired box protein Pax-6 (Homo sapiens) (UniProt P26367). The assay is described as follows: ATG_Pax6_CIS: Attagene CIS-FACTORIAL HepG2 Assay for human Paired Box 6 (PAX6) (AID 2282956). The settings on record: HepG2 CIS-FACTORIAL PAX6 reporter transcription, RNA readout; actives raise or lower the signal. The procedure, abridged: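 After twenty-four hours of chemical exposure, transfected HepG2 cells are harvested for RNA. Cis-promoter reporter transcripts are amplified, fluorescently labelled and sized by capillary electrophoresis, with gain and loss of signal scored against DMSO.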

Sequence of Hypoxia-inducible factor 1-alpha (Homo sapiens) (Q16665 whole entry, looked up): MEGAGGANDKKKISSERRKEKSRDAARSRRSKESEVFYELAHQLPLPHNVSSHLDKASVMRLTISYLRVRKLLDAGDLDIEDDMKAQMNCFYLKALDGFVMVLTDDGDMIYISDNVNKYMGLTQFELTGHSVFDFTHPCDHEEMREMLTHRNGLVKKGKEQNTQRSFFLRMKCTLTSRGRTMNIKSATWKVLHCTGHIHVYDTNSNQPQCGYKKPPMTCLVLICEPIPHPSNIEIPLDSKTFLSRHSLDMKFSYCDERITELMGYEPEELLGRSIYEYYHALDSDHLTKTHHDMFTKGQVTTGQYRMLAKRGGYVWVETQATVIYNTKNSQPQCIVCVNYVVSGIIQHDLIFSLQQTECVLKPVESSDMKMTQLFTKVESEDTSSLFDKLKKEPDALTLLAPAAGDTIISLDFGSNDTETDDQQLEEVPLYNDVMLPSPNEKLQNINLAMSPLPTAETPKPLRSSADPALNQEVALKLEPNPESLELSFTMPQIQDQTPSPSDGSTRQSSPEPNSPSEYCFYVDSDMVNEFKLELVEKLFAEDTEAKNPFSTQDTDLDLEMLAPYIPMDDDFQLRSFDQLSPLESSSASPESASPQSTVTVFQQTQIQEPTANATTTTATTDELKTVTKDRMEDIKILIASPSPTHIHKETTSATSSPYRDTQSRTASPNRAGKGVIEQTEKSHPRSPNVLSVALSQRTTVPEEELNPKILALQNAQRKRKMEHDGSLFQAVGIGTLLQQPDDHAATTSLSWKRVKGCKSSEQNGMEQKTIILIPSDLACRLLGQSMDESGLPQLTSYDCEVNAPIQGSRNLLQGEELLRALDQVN
Sequence of Paired box protein Pax-6 (Homo sapiens) (P26367 whole entry, looked up): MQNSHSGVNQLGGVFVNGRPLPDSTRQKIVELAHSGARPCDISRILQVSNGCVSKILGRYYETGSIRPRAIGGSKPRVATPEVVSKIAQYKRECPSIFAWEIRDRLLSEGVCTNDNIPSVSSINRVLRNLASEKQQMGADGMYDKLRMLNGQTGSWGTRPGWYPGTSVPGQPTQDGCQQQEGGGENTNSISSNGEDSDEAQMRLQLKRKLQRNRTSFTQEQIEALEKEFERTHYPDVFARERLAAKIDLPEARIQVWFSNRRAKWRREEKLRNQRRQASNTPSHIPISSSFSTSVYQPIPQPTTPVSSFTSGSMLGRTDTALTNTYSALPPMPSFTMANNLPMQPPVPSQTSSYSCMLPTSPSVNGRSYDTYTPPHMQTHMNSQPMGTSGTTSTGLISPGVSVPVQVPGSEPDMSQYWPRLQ

`CN(C)C(=O)NC1(c2ccccc2)CCN(CCC[C@]2(c3ccc(Cl)c(Cl)c3)CCCN(C(=O)c3ccccc3)C2)CC1`: the result in assay [1], in assay [2], in assay [3], in assay [4], in [5] and in [6] was inactive. Besides, the outcome in assay [7] and in [9] was inactive. Further, the AC50 is 4.19 µM (active) in assay [8] and 4.94 µM (active) in assay [10].
Regarding `CCCCC(CC)COP(=O)(OCC(CC)CCCC)OCC(CC)CCCC` (stereo unspecified), the outcome in [1], in assay [2], in assay [3], in [5], in [6] and in [7] was inactive. For the same compound, the call in assay [8], in assay [9] and in assay [10] was inactive.
For the compound `N[C@@H](Cc1c[nH]c2ccccc12)C(=O)O`, the outcome in assay [1], in assay [2], in assay [3], in assay [4], in assay [6] and in assay [7] was inactive. In addition, the call in assay [8] and in [10] was inactive. Also, in [5], the AC50 is 27.3 µM (active).
With `CCCCCCC(CCCCCCCCCCC(=O)OCC(COC(C)=O)OC(C)=O)OC(C)=O` (stereo unspecified), the outcome in assay [1], in [2], in [3], in [4], in assay [5] and in [6] was inactive. Moreover, the compound was called inactive in assay [8] and in assay [10]. In addition, in assay [7], the AC50 was 90.7 µM (active).
On to `CO[C@@H]1COCC[C@@H]1N[C@@H]1CC[C@@](C(=O)N2CCc3ncc(C(F)(F)F)cc3C2)(C(C)C)C1`, for which the outcome in assay [1], in assay [2], in assay [3], in assay [4], in assay [5] and in assay [6] was inactive. The result in assay [8], in assay [9] and in assay [10] was inactive.
As for `CC(C)c1cccc(C(C)C)c1`, the call in assay [1], in assay [2], in assay [3], in assay [4], in assay [5] and in assay [6] was inactive. Further, the compound was called inactive in assay [8] and in [10].
On to `O=C1NC(=O)C(c2ccccc2)(c2ccccc2)N1`, for which the outcome in [1], in [2], in [3], in [4], in assay [6] and in assay [8] was inactive. In addition, the outcome in [9] and in assay [10] was inactive.
Consider `CCc1nc(N)nc(N)c1-c1ccc(Cl)cc1`, for which the result in [1], in assay [4] and in assay [9] was inactive. Moreover, the AC50 is 100 µM (active) in [2]; 174 µM (active) in [3]; 100 µM (active) in assay [6]; 100 µM (active) in assay [8]; 46 µM (active) in [10].
Turning to `S=c1[nH]c2ccccc2s1`, the outcome in [1], in assay [3], in [4], in assay [5], in [6] and in assay [7] was inactive. In addition, the outcome in [8], in assay [9] and in assay [10] was inactive. Moreover, the AC50 in assay [2] is 41.8 µM (active).
As to `Nc1nc(=S)c2[nH]cnc2[nH]1`, the compound was classed as inactive in assay [1], in assay [3], in assay [4], in assay [5], in [6] and in assay [7]. Moreover, the compound was called inactive in [8], in assay [9] and in assay [10].
In the case of `COc1ccc(OC(F)(F)F)cc1CN[C@H]1CCCN[C@H]1c1ccccc1`, the outcome in assay [1], in assay [2], in assay [3], in assay [5], in assay [6] and in assay [8] was inactive. The result in [9] and in [10] was inactive.
Take `O=C1c2c(O)cccc2Cc2cccc(O)c21`: the outcome in assay [1], in assay [3], in [4], in assay [6], in assay [7] and in assay [8] was inactive. The result in [9] and in assay [10] was inactive. Moreover, the half-maximal activity concentration (AC50) in assay [5] is 26.6 µM (active).
Regarding `Cc1cc(SC2=C(O)C[C@@](CCc3ccc(N)cc3)(C(C)C)OC2=O)c(C(C)(C)C)cc1CO`, the compound was classed as inactive in [1], in assay [3], in [4], in assay [5], in assay [6] and in assay [8]. Besides, the compound was classed as inactive in assay [10].
On to `CC(=O)OC1CC(C)OC(C)O1` (stereo unspecified), for which the outcome in assay [1], in [3], in assay [4], in assay [5], in assay [6] and in assay [8] was inactive. Also, the result in assay [9] and in assay [10] was inactive.
As to `Cn1cnc2c1c(=O)[nH]c(=O)n2C`, the call in assay [1], in assay [2], in [3], in assay [6], in assay [7] and in assay [8] was inactive. For the same compound, the outcome in assay [9] and in [10] was inactive.
`CCCCc1nc2cccnc2n1Cc1ccc(-c2ccccc2-c2nnn[nH]2)cc1`: the compound was called inactive in assay [1], in assay [2], in assay [3], in assay [5], in [6] and in [8]. Further, the outcome in [9] and in assay [10] was inactive.
In the case of `O=C1O[C@H]([C@H](O)CO)C(O)=C1O`, the call in [1], in assay [3], in [4], in [5], in assay [6] and in [8] was inactive. Besides, the result in assay [9] and in [10] was inactive.
Turning to `CCc1cc(C2=C(C(=O)O)N(c3ccccc3C(F)(F)F)S(=O)(=O)c3ccccc32)cc2c1OCO2`, the compound was classed as inactive in assay [1], in assay [3], in assay [4], in [5], in [6] and in [10]. In addition, the values for the concentration at half-maximal activity (AC50) in assay [7], in assay [8] and in assay [9] were 154 µM (active), 58.5 µM (active) and 19.8 µM (active), respectively.
As to `NCCOCCOCCN`, the result in assay [1], in [3], in [4], in assay [5], in assay [6] and in assay [7] was inactive. Besides, the outcome in assay [8], in assay [9] and in assay [10] was inactive.
With `CCCCCCC(C=O)=Cc1ccccc1`, the result in assay [1], in assay [3], in [5], in assay [6], in [9] and in assay [10] was inactive. The concentration at half-maximal activity (AC50) is 157 µM (active) and 93.3 µM (active) in [7]; 137 µM (active) and 89.2 µM (active) in assay [8].

A word on the AC50: it is the concentration at which the activity in the assay is half-maximal.

(Values after PubChem BioAssay (EPA / NIEHS).)
